Reference: PMC9911399, “Two distinct binding modes provide the RNA-binding protein RbFox with extraordinary sequence specificity”
Numbering of substitutions follows the chain as printed; changes in the protein carry UniProt numbers. The full ranking holds about 16,000 sequences; the median of “ka relative to ugcaugu” is about 0.0091, and the highest 2% start at about 0.032. This is one part of a sample in which the highest values are shown more often than they occur.

T1: RBFOX1 RRM (Homo sapiens, UniProt Q9NWB1 109-208)
T1 sequence: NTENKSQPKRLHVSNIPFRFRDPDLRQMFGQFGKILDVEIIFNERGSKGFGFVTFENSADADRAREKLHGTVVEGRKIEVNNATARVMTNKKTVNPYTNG

B1: AGCUCAC (DNA:RNA)
RNA: GGGAGACCGGAAUUCAGAUUGUCCAGCUCACUUAAAUCCCGUCGUAGCCACCA
DNA 1: CAATCTGAATTCCGGTCTCCC
DNA 2: TGGTGGCTACGACGGGATT
B2: ACUGACU (DNA:RNA)
RNA: B1 RNA with G26C, C27U, U28G, C29A, A30C, C31U
DNA 1: CAATCTGAATTCCGGTCTCCC
DNA 2: TGGTGGCTACGACGGGATT
B3: UAAAUCG (DNA:RNA)
RNA: GGGAGACCGGAAUUCAGAUUGUCCUAAAUCGUUAAAUCCCGUCGUAGCCACCA
DNA 1: CAATCTGAATTCCGGTCTCCC
DNA 2: TGGTGGCTACGACGGGATT
B4: GAAAAGU (DNA:RNA)
RNA: B3 RNA with U25G, U29A, C30G, G31U
DNA 1: CAATCTGAATTCCGGTCTCCC
DNA 2: TGGTGGCTACGACGGGATT
B5: AGAAACC (DNA:RNA)
RNA: B1 RNA with C27A, U28A, C29A, A30C
DNA 1: CAATCTGAATTCCGGTCTCCC
DNA 2: TGGTGGCTACGACGGGATT
B6: CUCAAUG (DNA:RNA)
RNA: B3 RNA with U25C, A26U, A27C, U29A, C30U
DNA 1: CAATCTGAATTCCGGTCTCCC
DNA 2: TGGTGGCTACGACGGGATT
B7: CGCGAUA (DNA:RNA)
RNA: B1 RNA with A25C, U28G, C29A, A30U, C31A
DNA 1: CAATCTGAATTCCGGTCTCCC
DNA 2: TGGTGGCTACGACGGGATT
B8: ACCAGGG (DNA:RNA)
RNA: B1 RNA with G26C, U28A, C29G, A30G, C31G
DNA 1: CAATCTGAATTCCGGTCTCCC
DNA 2: TGGTGGCTACGACGGGATT
B9: GUCCCCC (DNA:RNA)
RNA: B1 RNA with A25G, G26U, U28C, A30C
DNA 1: CAATCTGAATTCCGGTCTCCC
DNA 2: TGGTGGCTACGACGGGATT

molecular target: T1, RBFOX1 RRM; experiment: EMSA; HiTS-Eq, 1 nM pool, 10 min; buffer printed only for the single-RNA assays: 10 mM Tris pH 7.5, 150 mM NaCl, 3.4 mM EDTA, 0.001% NP-40, 30 C; conditions: tags: His6 N-terminal (pET28a); label: 5' 32P
How it was run: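 A pool of RNA with 7 randomized nucleotides, 5′-radiolabelled and with DNA-annealed flanks, was equilibrated at 1 nM for 10 min in 50 µL with purified RbFox RRM, wild type or mutant, across increasing protein concentrations. Free RNA was separated by 8% native PAGE, excised, reverse-transcribed, barcoded by PCR and sequenced. Relative association constants were obtained from read-count changes of each RNA species versus the control reaction and normalised to the cognate motif.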

Binder	binding signal
B1	0.00457 KA relative to UGCAUGU
B2	0.00677 KA relative to UGCAUGU
B3	0.00678 KA relative to UGCAUGU
B4	0.00662 KA relative to UGCAUGU
B5	0.00391 KA relative to UGCAUGU
B6	0.00378 KA relative to UGCAUGU
B7	0.00807 KA relative to UGCAUGU
B8	0.00782 KA relative to UGCAUGU
B9	0.0163 KA relative to UGCAUGU
